aSyn UTR act: Activators working through SNCA 5'UTR binding (MLPCN). alpha-synuclein 5'UTR reporter, activators screen. activity score, % (tested at 7.5 µM), hits read low. hit rate 7.1% among 300,000. AID 1814; in the data active means activity score below about -60%
Numbers stand for hits; - = inactive. The list is a sample of the results.

SMILES	aSyn UTR act
CC(C)COc1ncnc2c1sc1nc3c(cc12)COC(C)(C)C3	-117
c1ccc(COc2ccc(OCCCNC3CCCC3)cc2)cc1	-70.3
O=C(Cn1cc(C(=O)C2CC2)c2ccccc21)NCc1ccccc1	-81
CCOC(=O)c1c(NC2=NS(=O)(=O)c3ccccc32)sc2c1CCCCC2	-63
O=C(O)c1cccc(N/N=C/c2cccs2)c1	-
CCOC(=O)c1ccc(NC(=O)c2nn(CC)cc2Br)cc1	-94
Cc1ccsc1/C=N/NC(=O)c1c[nH]c2ccccc12	-122
O=C(NCc1ccccc1)C(=O)Nc1cccc(C(=O)O)c1	-
O=C(c1ccncc1)N1N=C(c2ccc(Cl)cc2)CC1c1ccccc1O (stereo not given)	-128
CCN(CC)c1ccc(/C=N/NC(=O)c2cccc(S(=O)(=O)Nc3ccccc3OC)c2)c(O)c1	-
CC1CCCC2(C1)NC(=S)c1c(sc3c1CCCC3)N2 (stereo not given)	-63
COC(=O)N/N=C/c1cccc(OCCSc2ccc(Cl)cc2)c1	-82
Oc1ccccc1-c1cc(-c2ccc(F)cc2)n[nH]1	-128
CC1CCN(c2ccc(NC(=S)NC(=O)c3ccco3)cc2)CC1	-132
CCO[C@@H]1OC(C(=O)NCc2nc3ccccc3[nH]2)=C[C@H](C(C)(C)C)[C@H]1CCCO	-
CCOC(=O)c1c(C)[nH]c(C(=O)COC(=O)C2CC2C)c1C (stereo not given)	-143
O=[N+]([O-])c1ccccc1S(=O)(=O)Oc1ccc(C(=S)N2CCOCC2)cc1	-62.3
S=C(Nc1ccc(Cl)cc1Cl)NC1CCCCC1	-126.7
Cc1c(C(=O)N(CCO)Cc2ccccc2)oc2c(F)cccc12	-112
O=C(NNC(=O)c1ccccc1OCc1ccc(F)cc1)c1ccccc1O	-
CCOc1ccc(OCc2cccc(C(=O)N3CCOCC3)c2)cc1	-
CC(C)(C)c1ccc(Oc2ccc(N)cn2)cc1	-
CCN(CC)C(=O)CCc1nnc(Cc2cccc(C(F)(F)F)c2)o1	-177
CCOC(=O)C1CCN(C(=O)/C=C/c2cccs2)CC1	-70
O=C(N/N=C\c1ccc([N+](=O)[O-])s1)c1cncc(Br)c1	-
SMILES	aSyn UTR act
Cc1ccc(-c2nnc(CCC(=O)NCC3C4CC5CC(C4)CC3C5)o2)s1 (stereo not given)	-170
Cc1cc(=O)oc2cc(NC(=O)c3ccccc3Cl)ccc12	-201.3
CCCc1ccc(OCc2ccc(C(=O)NN)o2)c(OC)c1	-84.0
CCOc1ccc(NC(=S)NCc2nc3ccccc3[nH]2)cc1	-69
CC(=O)c1ccc(OCc2cc(C(=O)N3CC[C@@H]4CCCC[C@H]4C3)no2)cc1	-125.7
Cc1cc(O)c(C(=O)/C=C/c2ccc(Cl)cc2)c(=O)o1	-172
Cn1c(SCC(=O)c2ccccc2)ncc(C(=O)Nc2ccccc2)c1=O	-67.3
O=C(Oc1ccc(NC2=C(Cl)C(=O)c3ccccc3C2=O)cc1)c1ccc([N+](=O)[O-])cc1	-109.5
Cc1ccc(N/C=C/C(=O)c2ccc(C)cc2)cc1	-241
COC(=O)c1ccc(COC(=O)c2ccc(SC)cc2OC)cc1	-115.0
COCCn1c(C)cc(C(=O)COC(=O)c2cccc(O)c2)c1C	-
CCOc1ccc(Nc2oc(-c3ccc(Cl)cc3)nc2C#N)cc1	-139
Cn1cccc1-c1cc(C(=O)N/N=C/c2cc(Br)ccc2O)[nH]n1	-
O=C(N/N=C/c1ccccn1)c1cc(-c2ccc3ccccc3c2)n[nH]1	-161
COCCNC(=O)/C(C#N)=C/c1cc(C)n(C2CCCCC2)c1C	-101
O=C(N/N=C1/CC2C=CCC12)c1cccs1 (stereo not given)	-75
O=C(NC(=S)Nc1ccc(Br)cn1)c1cccs1	-172
Cc1ccc(/C=C2\OC(=O)c3ccccc32)cc1	-83
COc1ccc(-c2cn(Cc3ccc(C)cc3)nn2)cc1	-107.6
O=C(N/N=C(\c1ccccc1)c1ccccn1)c1cccc([N+](=O)[O-])c1	-
O=C(Nc1cccc(NC(=O)c2ccc([N+](=O)[O-])o2)c1)c1ccco1	-66
Cc1ccc(Nc2ccc(S(=O)(=O)N3CCOCC3)cc2[N+](=O)[O-])c(C)c1	-62.1
CCOc1cccc(C(=O)Nc2nccs2)c1	-173
CC(C)(C)Nc1nc(-c2ccc3c(c2)CCN3C(=O)C2CC2)cs1	-80
CCn1ccnc1CN(C)C(=O)c1cc(COc2ccccc2SC)on1	-100.6
SMILES	aSyn UTR act
Cc1cc2ccccc2n1CCNC(=O)c1cccs1	-121
CCNc1nnc(CSc2nc3ccccc3s2)s1	-70.8
CC(/C=N/NC(=O)c1ccccc1F)=C\c1ccccc1	-138
COc1ccccc1N=Cc1c(C)c(C#N)c2[nH]c3ccccc3n2c1=O	-90
COc1ccc(-n2cccc2/C=C2/NC(=O)N(c3cccc(Cl)c3)C2=O)cc1	-143.2
O=C(NCC1CCCO1)c1c(O)c2c([nH]c1=O)CCCC2 (stereo not given)	-112
O=C1/C(=C/c2ccccc2)CCC1C1CCCC1 (stereo not given)	-73
COc1ccc(C(=O)Nc2ccc3nc(C)sc3c2)cc1OC	-101
CCC(C)(C)c1ccc(OCCCC[n+]2cccc(C)c2C)c(C(C)(C)CC)c1	-
Cc1ccc(C2=Nc3ccc(Br)cc3C(c3ccncc3)=NN2)cc1	-70
CCCCc1nnc(NC(=O)c2oc3ccccc3c2C)s1	-96
CC(=O)NC(=S)Nc1ccc(-c2nc3ccc(C)cc3s2)cc1	-272
Cc1cc(/C=C2\C(=O)NN(c3ccccc3)C2=O)c(C)n1-c1ccccc1O	-132
O=C(NCCSc1ccccc1)c1cncc(Br)c1	-132
OC1(C(F)(F)F)CC(O)(C(F)(F)F)n2nc(-c3ccccc3)cc2N1 (stereo not given)	-126
O=C(Nc1ccc(Cl)cc1Cl)c1ccc(Br)o1	-124
COc1ccc(NC(=O)Nc2cnccn2)cc1	-80
COc1cccc2cc(C(=O)NCc3ccco3)c(=Nc3ccc(C(=O)O)cc3)oc12	-90
CCOC(=O)/C=C(/C)N1N=C(c2ccc(OC)cc2)CC1c1cccc([N+](=O)[O-])c1 (stereo not given)	-166
CCOC(=O)c1ccc(CNCc2ccccc2)cc1	-66
COc1cccc(-n2cc(-c3ccc(F)cc3)[nH]c2=S)c1	-158
Cc1ccc2cc(CN(CC3CCCO3)C(=S)Nc3ccccc3)c(=O)[nH]c2c1C (stereo not given)	-
CCn1ncc(C(=O)Nc2cccc(Cl)c2)c1C	-207
CN(C)c1ccc(/C=C2\SC(=O)N(CCc3nnc(N)s3)C2=O)cc1	-
Cc1ccc(C(=O)CNc2ccc(Br)cc2)cc1	-71
SMILES	aSyn UTR act
O=C(Nc1ccccc1)c1cc2ccc3ccccc3c2s1	-90
c1ccc(SCc2nc3ccccc3[nH]2)nc1	-75.1
CCn1c2ccccc2c2nnc(SCC(=O)Nc3ccc4c(c3)OCO4)nc21	-96
COc1cc(C2Nc3ccc4ncccc4c3C3=C2C(=O)CCC3)ccc1O (stereo not given)	-102.3
CCOc1ccc(/C=C/C(=O)c2ccccc2)cc1	-179
O=C(O)Cc1sc(Nc2ccc(Cl)cc2)nc1-c1cccs1	-187.7
Nc1nc(-c2ccccc2)cn1/N=C/c1ccccc1	-138
CCN(CC)C(=O)c1ccc(COc2ccccc2Cl)cc1	-112
N/C(=N\OC(=O)COc1ccc(Cl)cc1Cl)c1cccnc1	-146
CCn1c(/C=C/c2c[nH]c3ccccc23)nc2ccccc2c1=O	-176
O=c1c(Br)c(N2CCCC2)cnn1-c1ccccc1	-138
O=C1CSC(c2ccc(F)cc2)N1c1nc2ccccc2s1 (stereo not given)	-91
O=C(Nc1ccc2sccc2c1)c1ccc(Cl)s1	-198
O=C(COc1ccc2ccccc2c1Br)Nc1cccnc1	-209.8
COc1ccc(C(=O)c2cc3cccc(OC)c3o2)cc1	-161
CN1C(=O)NC(c2cccc(O)c2)C(C(=O)c2cccs2)C1(O)C(F)(F)F (stereo not given)	-138.8
COC(=O)c1ccc(COc2ccc(C(C)(C)C)cc2)o1	-166.9
C/C(=C\c1ccccc1)C(=O)Nc1ccc(Cl)cn1	-180.1
Cc1ccc2c(c1)C(=O)C(=O)N2CCCOc1ccccc1C	-110
CNC(=O)c1ccc(-c2ccc(Cl)c(Cl)c2)s1	-94
COC(=O)c1ccn(Cc2ccccc2Cl)n1	-106
COc1ccc(-c2noc(Cc3cccs3)n2)cc1	-188.5
CSc1ncc(-c2ccc(Cl)cc2)[nH]1	-145
